# According to article PMC7862700, “An all-to-all approach to the identification of sequence-specific readers for epigenetic DNA modifications on cytosine”:
# Tests used:
# Experiment in all cases: DAPPL (digital affinity profiling via proximity ligation, sequencing); 10 mM Tris-HCl pH 7.5, 50 mM NaCl, 1 mM DTT, 4% glycerol, room temperature, 30 min; GST-TFs on glutathione beads, 16-mer random dsDNA library, 0.1% formaldehyde crosslink after washing; high values mean tight binding
# FEV = target: T1, FEV (Homo sapiens, UniProt Q99581 1-238); settings: protein: recombinant; tags: N-terminal GST; dsDNA, one strand shown
# T1 sequence: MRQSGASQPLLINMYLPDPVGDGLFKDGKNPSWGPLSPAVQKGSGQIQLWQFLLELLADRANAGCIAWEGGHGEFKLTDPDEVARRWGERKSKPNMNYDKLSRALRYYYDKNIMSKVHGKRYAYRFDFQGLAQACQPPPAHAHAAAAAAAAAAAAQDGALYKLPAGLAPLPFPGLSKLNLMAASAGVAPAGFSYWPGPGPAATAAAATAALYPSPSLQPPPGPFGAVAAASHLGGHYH
# In short: (§1)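 The binding signal reported is, for every hexamer, its read frequency for a factor over its read frequency for the tag-only sample. Reads came from pools of yeast-expressed, GST-fused human transcription factors on glutathione beads, barcoded with DNA and mixed with that sample, which were incubated with 200 nmole of a random double-stranded 16-mer DNA library in Tris/NaCl/DTT/glycerol buffer at room temperature for 30 min. After washing, the pools were crosslinked with 0.1% formaldehyde, proximity-ligated with BsaI/T4 ligase for 1 h at 37 °C, PCR-amplified and sequenced on an Illumina NextSeq500.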
# ETV5 = ETV5 (Homo sapiens, UniProt P41161 1-510); settings: protein: recombinant; tags: N-terminal GST; dsDNA, one strand shown
# In short: as §1
# HSF1 = HSF1 (Homo sapiens, UniProt Q00613 1-529); settings: protein: recombinant; tags: N-terminal GST; chain copies: 3; dsDNA, one strand shown
# In short: as §1
# SPIC = target: T2, SPIC (Homo sapiens, UniProt Q8N5J4 1-248); settings: protein: recombinant; tags: N-terminal GST; dsDNA, one strand shown
# T2 sequence: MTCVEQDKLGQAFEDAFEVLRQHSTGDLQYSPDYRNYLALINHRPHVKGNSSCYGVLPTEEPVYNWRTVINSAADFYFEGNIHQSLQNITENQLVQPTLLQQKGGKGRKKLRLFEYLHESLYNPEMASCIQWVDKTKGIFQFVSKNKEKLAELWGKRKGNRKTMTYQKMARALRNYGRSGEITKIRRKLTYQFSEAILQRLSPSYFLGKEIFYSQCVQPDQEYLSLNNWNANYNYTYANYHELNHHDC
# In short: as §1
# ELF4 = ELF4 (Homo sapiens, UniProt Q99607 1-663); settings: protein: recombinant; tags: N-terminal GST; dsDNA, one strand shown
# In short: as §1
# ELK4 = target: T3, ELK4 (Homo sapiens, UniProt P28324-2 1-405); settings: protein: recombinant; tags: N-terminal GST; dsDNA, one strand shown
# T3 sequence: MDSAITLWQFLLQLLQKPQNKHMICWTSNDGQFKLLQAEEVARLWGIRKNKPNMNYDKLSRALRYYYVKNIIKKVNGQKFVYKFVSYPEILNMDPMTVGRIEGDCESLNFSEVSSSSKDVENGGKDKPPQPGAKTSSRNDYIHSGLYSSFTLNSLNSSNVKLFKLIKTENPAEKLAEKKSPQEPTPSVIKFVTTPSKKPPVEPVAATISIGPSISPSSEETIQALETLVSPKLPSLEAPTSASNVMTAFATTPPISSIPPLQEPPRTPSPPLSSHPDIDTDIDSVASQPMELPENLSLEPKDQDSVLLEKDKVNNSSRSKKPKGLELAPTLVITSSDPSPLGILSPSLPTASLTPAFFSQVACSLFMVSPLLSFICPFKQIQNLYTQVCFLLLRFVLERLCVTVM
# In short: as §1
# ETV2 = target: T4, ETV2 (Homo sapiens, UniProt O00321 1-342); settings: protein: recombinant; tags: N-terminal GST; dsDNA, one strand shown
# T4 sequence: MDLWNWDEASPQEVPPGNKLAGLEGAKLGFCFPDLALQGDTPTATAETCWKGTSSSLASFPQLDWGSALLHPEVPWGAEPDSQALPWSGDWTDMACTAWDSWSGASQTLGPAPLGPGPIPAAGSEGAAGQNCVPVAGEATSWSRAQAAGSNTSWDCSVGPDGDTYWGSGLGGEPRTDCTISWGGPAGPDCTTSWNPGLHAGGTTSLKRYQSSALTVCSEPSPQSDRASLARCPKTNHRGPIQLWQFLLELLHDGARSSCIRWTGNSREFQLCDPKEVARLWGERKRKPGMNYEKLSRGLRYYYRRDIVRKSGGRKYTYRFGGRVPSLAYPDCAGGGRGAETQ
# In short: as §1
# ELF3 = target: T5, ELF3 (Homo sapiens, UniProt P78545 1-371); settings: protein: recombinant; tags: N-terminal GST; dsDNA, one strand shown
# T5 sequence: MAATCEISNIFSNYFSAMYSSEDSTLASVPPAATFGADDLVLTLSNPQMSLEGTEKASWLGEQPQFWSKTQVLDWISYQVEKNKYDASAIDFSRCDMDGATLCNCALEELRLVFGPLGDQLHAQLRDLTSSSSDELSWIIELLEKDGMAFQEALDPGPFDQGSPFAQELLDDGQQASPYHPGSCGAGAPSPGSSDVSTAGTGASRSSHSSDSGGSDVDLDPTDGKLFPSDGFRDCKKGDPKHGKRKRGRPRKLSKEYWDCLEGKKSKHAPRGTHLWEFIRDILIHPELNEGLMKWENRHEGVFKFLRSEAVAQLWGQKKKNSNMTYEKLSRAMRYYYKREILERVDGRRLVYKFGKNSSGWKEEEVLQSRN
# In short: as §1
# CRX = CRX (Homo sapiens, UniProt O43186 1-299); settings: protein: recombinant; tags: N-terminal GST; dsDNA, one strand shown
# In short: as §1
# ETV1 = ETV1 (Homo sapiens, UniProt P50549 1-477); settings: protein: recombinant; tags: N-terminal GST; dsDNA, one strand shown
# In short: as §1
# ERF = target: T6, ERF (Homo sapiens, UniProt P50548 1-548); settings: protein: recombinant; tags: N-terminal GST; dsDNA, one strand shown
# T6 sequence: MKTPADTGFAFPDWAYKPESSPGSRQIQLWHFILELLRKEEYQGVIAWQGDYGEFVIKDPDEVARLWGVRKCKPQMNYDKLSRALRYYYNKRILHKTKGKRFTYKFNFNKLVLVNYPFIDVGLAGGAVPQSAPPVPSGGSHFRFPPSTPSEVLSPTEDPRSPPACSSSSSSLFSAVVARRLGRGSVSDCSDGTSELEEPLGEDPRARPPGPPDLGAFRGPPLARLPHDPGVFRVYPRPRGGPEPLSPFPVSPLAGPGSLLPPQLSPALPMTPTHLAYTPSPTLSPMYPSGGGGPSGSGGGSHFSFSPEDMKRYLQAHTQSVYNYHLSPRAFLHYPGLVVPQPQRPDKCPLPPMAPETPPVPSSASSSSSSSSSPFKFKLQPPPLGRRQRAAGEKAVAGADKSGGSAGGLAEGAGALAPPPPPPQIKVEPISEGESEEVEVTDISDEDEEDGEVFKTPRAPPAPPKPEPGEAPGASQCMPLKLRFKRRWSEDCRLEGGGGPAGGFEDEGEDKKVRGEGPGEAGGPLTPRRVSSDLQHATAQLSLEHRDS
# In short: as §1
# ETV3L = target: T7, ETV3L (Homo sapiens, UniProt Q6ZN32 1-361); settings: protein: recombinant; tags: N-terminal GST; dsDNA, one strand shown
# T7 sequence: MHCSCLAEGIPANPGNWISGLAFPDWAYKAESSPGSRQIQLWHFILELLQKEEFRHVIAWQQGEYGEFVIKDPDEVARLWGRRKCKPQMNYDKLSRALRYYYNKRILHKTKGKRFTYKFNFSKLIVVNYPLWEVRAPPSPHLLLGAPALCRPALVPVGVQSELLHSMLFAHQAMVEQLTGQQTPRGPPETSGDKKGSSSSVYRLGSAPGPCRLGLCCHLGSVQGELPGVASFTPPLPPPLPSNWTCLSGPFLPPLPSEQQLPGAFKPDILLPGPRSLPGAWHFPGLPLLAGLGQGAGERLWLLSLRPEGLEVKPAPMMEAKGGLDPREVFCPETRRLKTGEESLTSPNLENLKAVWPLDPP
# In short: as §1
# ETS2 = target: T8, ETS2 (Homo sapiens, UniProt P15036 1-469); settings: protein: recombinant; tags: N-terminal GST; dsDNA, one strand shown
# T8 sequence: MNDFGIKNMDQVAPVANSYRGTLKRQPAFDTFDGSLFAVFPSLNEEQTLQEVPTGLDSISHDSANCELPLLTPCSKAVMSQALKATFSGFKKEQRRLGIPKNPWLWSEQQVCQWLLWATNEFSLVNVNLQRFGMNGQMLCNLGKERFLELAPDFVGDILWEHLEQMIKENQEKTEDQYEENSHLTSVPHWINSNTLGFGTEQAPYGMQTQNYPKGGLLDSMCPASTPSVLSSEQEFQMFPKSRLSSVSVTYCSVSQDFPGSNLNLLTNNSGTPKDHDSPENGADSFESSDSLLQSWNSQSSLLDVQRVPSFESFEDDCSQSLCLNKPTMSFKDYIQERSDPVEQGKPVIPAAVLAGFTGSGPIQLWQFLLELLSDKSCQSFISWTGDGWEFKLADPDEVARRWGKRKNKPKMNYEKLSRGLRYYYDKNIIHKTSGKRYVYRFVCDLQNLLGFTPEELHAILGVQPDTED
# In short: as §1
# SPDEF = target: T9, SPDEF (Homo sapiens, UniProt O95238 1-335); settings: protein: recombinant; tags: N-terminal GST; dsDNA, one strand shown
# T9 sequence: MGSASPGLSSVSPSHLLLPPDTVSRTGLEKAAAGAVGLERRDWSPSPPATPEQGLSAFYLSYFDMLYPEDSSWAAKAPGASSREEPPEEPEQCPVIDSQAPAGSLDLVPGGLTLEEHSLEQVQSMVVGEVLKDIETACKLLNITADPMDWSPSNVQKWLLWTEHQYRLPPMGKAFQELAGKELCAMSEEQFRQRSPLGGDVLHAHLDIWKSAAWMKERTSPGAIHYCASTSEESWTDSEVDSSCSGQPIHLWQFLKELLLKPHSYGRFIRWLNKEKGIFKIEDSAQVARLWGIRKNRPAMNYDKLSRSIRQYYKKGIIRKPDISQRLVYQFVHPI
# In short: as §1
# ETV7 = target: T10, ETV7 (Homo sapiens, UniProt Q9Y603 1-341); settings: protein: recombinant; tags: N-terminal GST; dsDNA, one strand shown
# T10 sequence: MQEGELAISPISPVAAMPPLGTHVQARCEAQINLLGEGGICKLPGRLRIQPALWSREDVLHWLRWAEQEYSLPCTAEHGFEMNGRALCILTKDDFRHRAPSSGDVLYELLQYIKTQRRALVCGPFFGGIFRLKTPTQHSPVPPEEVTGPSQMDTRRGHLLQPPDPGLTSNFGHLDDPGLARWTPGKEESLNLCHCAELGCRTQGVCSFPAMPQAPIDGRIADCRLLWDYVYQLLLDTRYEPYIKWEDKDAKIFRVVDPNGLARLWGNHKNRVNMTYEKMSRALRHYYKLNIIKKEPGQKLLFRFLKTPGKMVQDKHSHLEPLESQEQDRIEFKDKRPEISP
# In short: as §1
# ELF5 = target: T11, ELF5 (Homo sapiens, UniProt Q9UKW6-2 1-255); settings: protein: recombinant; tags: N-terminal GST; dsDNA, one strand shown
# T11 sequence: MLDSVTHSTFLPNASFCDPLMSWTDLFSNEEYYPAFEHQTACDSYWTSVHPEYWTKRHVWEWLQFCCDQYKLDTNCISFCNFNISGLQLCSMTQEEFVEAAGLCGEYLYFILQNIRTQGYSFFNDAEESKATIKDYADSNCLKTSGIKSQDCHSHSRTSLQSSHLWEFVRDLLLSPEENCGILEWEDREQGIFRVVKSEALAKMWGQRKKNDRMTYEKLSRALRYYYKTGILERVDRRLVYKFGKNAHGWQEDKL
# In short: as §1
# ETV3 = target: T12, ETV3 (Homo sapiens, UniProt P41162-2 1-143); settings: protein: recombinant; tags: N-terminal GST; dsDNA, one strand shown
# T12 sequence: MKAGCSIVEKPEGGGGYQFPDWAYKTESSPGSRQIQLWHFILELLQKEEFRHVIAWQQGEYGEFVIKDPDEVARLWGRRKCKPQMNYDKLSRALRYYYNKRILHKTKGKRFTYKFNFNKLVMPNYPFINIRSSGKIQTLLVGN
# In short: as §1
# ETV6 = ETV6 (Homo sapiens, UniProt P41212 1-452); settings: protein: recombinant; tags: N-terminal GST; dsDNA, one strand shown
# In short: as §1
# Chain of ETV5 (P41161 whole entry): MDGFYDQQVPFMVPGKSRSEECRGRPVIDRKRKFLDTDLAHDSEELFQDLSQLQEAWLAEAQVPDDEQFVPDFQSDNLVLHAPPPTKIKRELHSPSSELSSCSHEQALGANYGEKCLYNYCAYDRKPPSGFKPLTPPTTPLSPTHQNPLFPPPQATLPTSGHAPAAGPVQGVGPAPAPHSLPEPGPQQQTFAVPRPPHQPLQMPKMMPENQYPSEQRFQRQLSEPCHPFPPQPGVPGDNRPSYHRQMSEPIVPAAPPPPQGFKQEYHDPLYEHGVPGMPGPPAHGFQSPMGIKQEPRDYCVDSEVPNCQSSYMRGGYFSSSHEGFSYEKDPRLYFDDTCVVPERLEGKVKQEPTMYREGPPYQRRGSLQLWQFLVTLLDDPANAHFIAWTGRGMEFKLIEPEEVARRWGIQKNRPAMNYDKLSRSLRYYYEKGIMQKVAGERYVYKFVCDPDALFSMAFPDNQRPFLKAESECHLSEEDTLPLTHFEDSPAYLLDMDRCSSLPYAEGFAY
# Chain of ETV6 (P41212 whole entry): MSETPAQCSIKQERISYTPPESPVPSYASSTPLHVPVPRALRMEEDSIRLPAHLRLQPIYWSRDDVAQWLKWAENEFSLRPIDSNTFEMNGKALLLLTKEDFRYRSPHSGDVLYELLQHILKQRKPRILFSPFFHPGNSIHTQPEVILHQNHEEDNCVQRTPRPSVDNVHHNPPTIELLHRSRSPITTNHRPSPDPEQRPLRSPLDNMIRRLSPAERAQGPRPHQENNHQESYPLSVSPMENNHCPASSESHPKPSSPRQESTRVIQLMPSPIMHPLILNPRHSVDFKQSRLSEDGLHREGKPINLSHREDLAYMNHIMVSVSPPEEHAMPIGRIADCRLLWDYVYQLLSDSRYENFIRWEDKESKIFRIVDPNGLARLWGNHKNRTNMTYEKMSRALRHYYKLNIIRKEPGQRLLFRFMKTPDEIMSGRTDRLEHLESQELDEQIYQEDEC
# Chain of HSF1 (Q00613 whole entry): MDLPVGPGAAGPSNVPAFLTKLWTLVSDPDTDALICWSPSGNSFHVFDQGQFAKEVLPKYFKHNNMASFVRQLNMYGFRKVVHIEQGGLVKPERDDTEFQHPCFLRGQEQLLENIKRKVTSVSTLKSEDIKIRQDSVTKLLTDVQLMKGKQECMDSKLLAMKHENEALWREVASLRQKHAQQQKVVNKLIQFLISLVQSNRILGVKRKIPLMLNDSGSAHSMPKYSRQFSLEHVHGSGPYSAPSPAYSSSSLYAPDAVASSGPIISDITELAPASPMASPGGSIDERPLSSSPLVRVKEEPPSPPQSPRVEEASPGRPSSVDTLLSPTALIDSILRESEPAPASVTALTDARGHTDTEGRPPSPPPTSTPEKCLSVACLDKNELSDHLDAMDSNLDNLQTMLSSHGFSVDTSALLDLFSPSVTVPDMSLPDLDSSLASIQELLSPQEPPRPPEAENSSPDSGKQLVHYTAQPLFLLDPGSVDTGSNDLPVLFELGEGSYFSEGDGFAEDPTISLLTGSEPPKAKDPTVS
# Chain of CRX (O43186 whole entry): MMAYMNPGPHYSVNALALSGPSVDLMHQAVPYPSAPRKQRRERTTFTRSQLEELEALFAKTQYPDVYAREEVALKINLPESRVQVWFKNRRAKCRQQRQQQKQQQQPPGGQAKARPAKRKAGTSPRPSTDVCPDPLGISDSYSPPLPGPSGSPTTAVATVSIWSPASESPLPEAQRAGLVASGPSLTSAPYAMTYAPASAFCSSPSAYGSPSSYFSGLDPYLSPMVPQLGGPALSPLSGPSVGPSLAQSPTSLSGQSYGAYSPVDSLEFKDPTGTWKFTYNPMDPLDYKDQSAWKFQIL
# Chain of ELF4 (Q99607 whole entry): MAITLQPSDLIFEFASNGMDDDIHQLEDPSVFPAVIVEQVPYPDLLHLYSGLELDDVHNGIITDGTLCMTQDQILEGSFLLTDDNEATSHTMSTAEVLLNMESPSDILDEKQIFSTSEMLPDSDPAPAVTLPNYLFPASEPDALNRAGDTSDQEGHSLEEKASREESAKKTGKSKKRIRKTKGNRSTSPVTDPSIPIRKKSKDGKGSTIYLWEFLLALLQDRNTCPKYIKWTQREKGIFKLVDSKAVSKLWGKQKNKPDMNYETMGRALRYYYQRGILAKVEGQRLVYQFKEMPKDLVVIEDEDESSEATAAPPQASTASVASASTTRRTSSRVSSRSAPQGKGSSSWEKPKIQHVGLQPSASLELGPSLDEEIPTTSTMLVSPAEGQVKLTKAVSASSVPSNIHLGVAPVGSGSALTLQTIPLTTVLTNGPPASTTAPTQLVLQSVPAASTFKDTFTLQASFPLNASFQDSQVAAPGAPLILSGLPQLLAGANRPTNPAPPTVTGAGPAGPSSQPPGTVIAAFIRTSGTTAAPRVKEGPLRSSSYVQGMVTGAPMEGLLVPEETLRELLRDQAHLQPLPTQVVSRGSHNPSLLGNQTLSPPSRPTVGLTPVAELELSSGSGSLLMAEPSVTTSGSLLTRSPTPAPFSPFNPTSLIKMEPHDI
# Chain of ETV1 (P50549 whole entry): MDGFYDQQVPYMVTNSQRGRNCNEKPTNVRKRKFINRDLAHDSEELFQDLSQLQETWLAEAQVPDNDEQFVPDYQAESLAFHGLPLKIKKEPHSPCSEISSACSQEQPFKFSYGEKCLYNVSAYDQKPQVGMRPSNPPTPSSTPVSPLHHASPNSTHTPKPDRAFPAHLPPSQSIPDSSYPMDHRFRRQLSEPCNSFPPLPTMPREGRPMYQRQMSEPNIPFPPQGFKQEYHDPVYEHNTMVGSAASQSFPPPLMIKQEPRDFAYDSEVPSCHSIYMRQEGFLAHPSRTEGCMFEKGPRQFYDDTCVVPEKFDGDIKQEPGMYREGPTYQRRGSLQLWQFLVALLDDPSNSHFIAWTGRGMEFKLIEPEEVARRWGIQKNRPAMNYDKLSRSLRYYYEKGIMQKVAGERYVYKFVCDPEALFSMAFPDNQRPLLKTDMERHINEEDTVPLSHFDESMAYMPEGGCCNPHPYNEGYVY
sequence,measurement,setting,value
TCAATA,binding signal,FEV,"1.15 fold enrichment (6-mer frequency, TF over GST control)"
same,binding signal,ETV5,"1.21 fold enrichment (6-mer frequency, TF over GST control)"
same,binding signal,HSF1,"1.18 fold enrichment (6-mer frequency, TF over GST control)"
same,binding signal,SPIC,"1.06 fold enrichment (6-mer frequency, TF over GST control)"
same,binding signal,ELF4,"1.17 fold enrichment (6-mer frequency, TF over GST control)"
same,binding signal,ELK4,"1.29 fold enrichment (6-mer frequency, TF over GST control)"
same,binding signal,ETV2,"1.26 fold enrichment (6-mer frequency, TF over GST control)"
same,binding signal,ELF3,"1.23 fold enrichment (6-mer frequency, TF over GST control)"
same,binding signal,CRX,"1.34 fold enrichment (6-mer frequency, TF over GST control)"
same,binding signal,ETV1,"1.24 fold enrichment (6-mer frequency, TF over GST control)"
same,binding signal,ERF,"1.24 fold enrichment (6-mer frequency, TF over GST control)"
same,binding signal,ETV3L,"1.24 fold enrichment (6-mer frequency, TF over GST control)"
same,binding signal,ETS2,"1.15 fold enrichment (6-mer frequency, TF over GST control)"
same,binding signal,SPDEF,"1.17 fold enrichment (6-mer frequency, TF over GST control)"
same,binding signal,ETV7,"1.26 fold enrichment (6-mer frequency, TF over GST control)"
same,binding signal,ELF5,"1.08 fold enrichment (6-mer frequency, TF over GST control)"
same,binding signal,ETV3,"1.23 fold enrichment (6-mer frequency, TF over GST control)"
same,binding signal,ETV6,"1.14 fold enrichment (6-mer frequency, TF over GST control)"
